From PubChem BioAssay (Tox21) come the findings set out here.

Assay [1] can be described thus: qHTS assay to identify small molecule agonists of the hypoxia (HIF-1) signaling pathway - cell viability counter screen (AID 1224844; calls by dose curve; also: nearly all actives have a fitted effect of over 50% in size). The method in brief:
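Cytotoxicity measured by CellTiter-Glo ATP luminescence in the wells also read for beta-lactamase signal. Cells were HRE-bla ME-180 (2,000/well, 0.5% dialyzed FBS), exposed to compounds for 17 h at 37C.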
(Quantitative high-throughput screening tests each substance at several concentrations.)

Assay [2] is described as follows: qHTS assay to identify small molecule agonists of H2AX (AID 1224845; active = well fitted activation curve with a large enough effect in the signal ratio in the repeat runs, not every such curve was filed as active; the % refers to the signal ratio). Put shortly: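 Wild-type CHO-K1 cells, plated overnight, exposed 3hr at 37C to 15 concentrations (0.76% DMSO final). Lysed, then HTRF anti-pH2AX (S139) cryptate and anti-H2AX-d2 antibodies, 24 hr room temperature; 665/620 nm emission read.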
The nature of assay [3]: qHTS RealTime-Glo MT Cell Viability Assay in HepG2 cells - 24 hour (AID 1224867). Also: nearly all actives have a fitted effect of over 50% in size. The method in brief: (§1)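 Compound treatment began 5 h after plating HepG2 cells (600/well) with NanoLuc luciferase and prosubstrate. Plates stayed at 37 C for 40 h; luminescence was captured at six time points, 0 h through 40 h.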
A short description of assay [4]: qHTS RealTime-Glo MT Cell Viability Assay in HEK293 cells - 32 hour (AID 1224868). Also: top concentration of the series differs between compounds; nearly all actives have a fitted effect of over 50% in size. Put shortly:
(§2)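 Quantitative high-throughput screen of the Tox21 10K library in HEK293: cells and RealTime-Glo reagents plated together, compound added at 5 h, luminescence monitored through 40 h at 37 C.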

Assay [5] in a line: A CellTox Green Cytotoxicity Assay to monitor cytotoxicity in HEK293 cells - 0 hour (AID 1224869). Also: nearly all actives have a fitted effect of over 50% in size. Put shortly:
(§3)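 Fluorescence from a DNA-binding dye excluded by viable cells was measured repeatedly in the same HEK293 wells (600 cells/well) during continuous compound exposure at 37 C. Each assay gives one read point: 0, 8, 16, 24, 32 or 40 h.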

A short description of assay [6]: qHTS RealTime-Glo MT Cell Viability Assay in HepG2 cells - 40 hour (AID 1224870). Also: nearly all actives have a fitted effect of over 50% in size. Put shortly: (§4)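 HepG2 cells (600/well) mixed with RealTime-Glo MT reagent, settled 5 h at 37 C/5% CO2 before compound addition. Nonlytic NanoLuc luminescence from viable-cell prosubstrate reduction read repeatedly during 40 h treatment at 37 C.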
A short description of assay [7]: A CellTox Green Cytotoxicity Assay to monitor cytotoxicity in HEK293 cells - 40 hour (AID 1224871). Also: nearly all actives have a fitted effect of over 45% in size. Also: potency is read from the fitted curve at half-maximal effect. Put shortly:
as §3

A short description of assay [8]: qHTS RealTime-Glo MT Cell Viability Assay in HepG2 cells - 8 hour (AID 1224873). Also: nearly all actives have a fitted effect of over 55% in size. The method in brief:
as §4

Assay [9] in a line: qHTS RealTime-Glo MT Cell Viability Assay in HEK293 cells - 40 hour (AID 1224874). Also: nearly all actives have a fitted effect of over 50% in size. Also: potency is read from the fitted curve at half-maximal effect. As to conditions: RealTime-Glo luminescence; max response: active compounds read low. The method in brief: (§5)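 Luminescence, which tracks viable cell number through reduction of the prosubstrate to a NanoLuc substrate, was read over continuous 37 C culture. Cells (600/well) were premixed with reagent and rested 5 h before 23 nL of compound in DMSO was pinned.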

Assay [10] is described as follows: A CellTox Green Cytotoxicity Assay to monitor cytotoxicity in HEK293 cells - 24 hour (AID 1224875). Also: nearly all actives have a fitted effect of over 45% in size. Also: potency is read from the fitted curve at half-maximal effect. Put shortly: as §3
Assay [11] can be described thus: A CellTox Green Cytotoxicity Assay to monitor cytotoxicity in HepG2 cells - 16 hour (AID 1224876). Also: nearly all actives have a fitted effect of over 45% in size. Put shortly:
(§6)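 Real-time cytotoxicity: fluorescence of a cell-impermeant cyanine dye binding DNA of dead HepG2 cells, measured repeatedly (0–40 h) during compound exposure at 37 C. Cells seeded 600/well with reagent, dosed after 5 h.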

A short description of assay [12]: qHTS RealTime-Glo MT Cell Viability Assay in HepG2 cells - 32 hour (AID 1224877). Also: nearly all actives have a fitted effect of over 55% in size. The method in brief: as §1
Assay [13] is described as follows: A CellTox Green Cytotoxicity Assay to monitor cytotoxicity in HepG2 cells - 24 hour (AID 1224878). Also: nearly all actives have a fitted effect of over 45% in size. Put shortly:
as §6

Assay [14] in a line: A CellTox Green Cytotoxicity Assay to monitor cytotoxicity in HepG2 cells - 40 hour (AID 1224879). Also: nearly all actives have a fitted effect of over 40% in size. The method in brief:
as §6

Assay [15] in a line: qHTS RealTime-Glo MT Cell Viability Assay in HEK293 cells - 0 hour (AID 1224880). Put shortly:
as §5

Assay [16] is described as follows: qHTS RealTime-Glo MT Cell Viability Assay in HEK293 cells - 16 hour (AID 1224872). The method in brief:
as §2

The nature of assay [17]: qHTS assay to identify small molecule agonists of the hypoxia (HIF-1) signaling pathway (AID 1224846; active = well fitted activation curve with a large enough effect in the signal ratio in the repeat runs, not every such curve was filed as active; the % refers to the signal ratio). The method in brief:
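Compounds added to ME-180 cells carrying hypoxia-response-element beta-lactamase reporter (0.5% dialyzed FBS, 5 h preplating), 17 h at 37C; agonist activity detected by CCF4-AM B/G FRET read-out.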

A short description of assay [18]: qHTS assay to identify small molecule agonists of H2AX - cell viability counter screen (AID 1224847; calls by dose curve; also: top concentration of the series differs between compounds; nearly all actives have a fitted effect of over 30% in size). The method in brief: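 Compounds tested at 15 concentrations were incubated 3 hr at 37C with wild-type CHO-K1 cells; cellular ATP-based luminescence (CellTiter-Glo) indicated viability.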
A short description of assay [19]: qHTS assay to identify small molecule antagonists of the estrogen related receptor (ERR) signaling pathway from Tox21 library (AID 1224848). Also: nearly all actives have a fitted effect of over 50% in size. Put shortly: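 Compounds dissolved in DMSO are pin-transferred onto ERR reporter cells (2,000 per well) that have settled for 6 h at 37 C. Plates then incubate 18 h at 37 C before ONE-Glo luciferase reagent and a luminescence read 30 min later.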

Assay [20] is described as follows: qHTS assay to identify small molecule agonists of the estrogen related receptor (ERR) signaling pathway from Tox21 library (AID 1224849; calls by dose curve; also: nearly all actives have a fitted effect of over 15% in size). As to conditions: ERR reporter cell line, ONE-Glo luciferase, 18 h; at 92.4 µM (top of the series) unless noted. The method in brief: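 Luminescent agonist read-out (One-Glo, 30-minute room-temperature incubation) following 18-hour compound treatment at 37 C of the ERR cell line, which had been plated 6 hours before dosing.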

SMILES strings stand for the structures. Values without a mark were called inactive. Records with an inconclusive call do not appear. Calls of active or inactive are those of the source. Unless noted, calls follow the shape of the dose curve; as a rule, active = well fitted curve in the direction sought with a large enough effect in the repeat runs; inconclusive = weak or mixed curves; inactive = no such curve, though single readings can be large; an effect the other way counts as inactive or inconclusive.
% is scaled to controls: 0 for no effect and ±100 for the full control effect.

With `CCCCCCCCCCCc1ccccc1`, the Potency result in assay [1], in assay [2], in assay [3], in [4], in assay [5] and in [6] was “inactive” each time. The Potency entry in [7], in [8], in assay [10], in assay [11], in [12] and in assay [13] was “inactive” throughout. The Potency entry in [14] and in [15] was “inactive” in each case. Further, the max response in [9] was -1.2%.

Regarding `C/C=C(/C(=C/C)c1ccc(OC(C)=O)cc1)c1ccc(OC(C)=O)cc1`, the Potency result in assay [1], in assay [2], in assay [3], in assay [4], in assay [5] and in assay [6] was “inactive” in each case. The Potency result in assay [7], in assay [16], in assay [10], in [11], in assay [12] and in assay [13] was “inactive” each time. Besides, the Potency result in assay [14] and in assay [15] was “inactive” in each case.

On to `CCNc1cc(O)ccc1C`, for which the Potency result in assay [1], in assay [17], in assay [18], in [19], in assay [3] and in assay [4] was “inactive” throughout. In addition, the Potency entry in assay [5], in assay [6], in assay [16], in assay [8], in [12] and in assay [13] was “inactive” throughout. Moreover, the Potency result in [14] and in assay [15] was “inactive” in each case. For the same molecule, the activity change, positive = activation in assay [20] was -8.23%. Also, the Potency was 34.3 µM (active) in [7] and 38.5 µM (active) in [10]. For the same molecule, the max response in assay [9] is 7.99%.

For the molecule `COc1cc2nc(Cl)nc(N)c2cc1OC`, the Potency result in [1], in [17], in [18], in [3], in [5] and in assay [6] was “inactive” throughout. The Potency entry in assay [7], in assay [8], in assay [10], in assay [11], in [12] and in assay [13] was “inactive” in each case. Besides, the Potency result in assay [14] and in [15] was “inactive” in each case.

As to `CCCCc1ncc(/C=C(\Cc2cccs2)C(=O)O)n1Cc1ccc(C(=O)O)cc1`, the Potency result in assay [1], in [17], in [18], in assay [3], in assay [4] and in [5] was “inactive” each time. Further, the Potency result in [6], in [7], in assay [8], in assay [10], in assay [11] and in assay [12] was “inactive” in each case. Further, the Potency result in assay [13], in assay [14] and in assay [15] was “inactive” throughout. The max response in assay [9] was 2.83%.

In the case of `Nc1ccc(S(=O)(=O)Nc2ccccc2)cc1`, the Potency result in assay [1], in [17], in [18], in assay [3], in assay [4] and in assay [5] was “inactive” in each case. Besides, the Potency entry in assay [6], in [7], in assay [16], in [8], in assay [10] and in assay [11] was “inactive” throughout. The Potency result in assay [12], in assay [13], in assay [14] and in assay [15] was “inactive” in each case. Moreover, the max response in assay [9] is 0.381%.

For `CCOc1ccc(O)cc1`, the Potency result in assay [1], in assay [17], in assay [18], in assay [3], in assay [5] and in assay [6] was “inactive” in each case. The Potency result in [7], in assay [8], in assay [10], in assay [11], in [12] and in assay [13] was “inactive” throughout. Also, the Potency result in assay [14] and in assay [15] was “inactive” in each case. Further, in assay [9], the Potency was 11 µM (active).
